The values that follow come from PubChem BioAssay AID1224864 (Chung Lab, Department of Pediatrics, Emory University, 2016).

Among all 2,000 compounds or so, about 20 (1%) were called active. This is one part of a sample in which actives are shown more often than they occur. No rule for the calls is given here.

In the assay the target is Cystic fibrosis transmembrane conductance regulator (Homo sapiens) (UniProt P13569). In words: correctors of F508del-CFTR surface localization, primary screen, imaging, HeLa, high-content microscopy, immunofluorescence (AID 1224864).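 Also: HeLa cells stably expressing F508del-CFTR stained with 3G11 antibody against NBD1.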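 As to plasma membrane CFTR intensity: mean immunofluorescence in a thin cell-margin band taken as plasma membrane.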 The following applies: PM immunofluorescence imaging, 24 h, at 10 µM, stronger effect = higher value; total CFTR intensity: measured here: total cellular F508del-CFTR signal unless noted.
Cystic fibrosis transmembrane conductance regulator (Homo sapiens), sequence (P13569 whole entry, looked up, stated change not applied): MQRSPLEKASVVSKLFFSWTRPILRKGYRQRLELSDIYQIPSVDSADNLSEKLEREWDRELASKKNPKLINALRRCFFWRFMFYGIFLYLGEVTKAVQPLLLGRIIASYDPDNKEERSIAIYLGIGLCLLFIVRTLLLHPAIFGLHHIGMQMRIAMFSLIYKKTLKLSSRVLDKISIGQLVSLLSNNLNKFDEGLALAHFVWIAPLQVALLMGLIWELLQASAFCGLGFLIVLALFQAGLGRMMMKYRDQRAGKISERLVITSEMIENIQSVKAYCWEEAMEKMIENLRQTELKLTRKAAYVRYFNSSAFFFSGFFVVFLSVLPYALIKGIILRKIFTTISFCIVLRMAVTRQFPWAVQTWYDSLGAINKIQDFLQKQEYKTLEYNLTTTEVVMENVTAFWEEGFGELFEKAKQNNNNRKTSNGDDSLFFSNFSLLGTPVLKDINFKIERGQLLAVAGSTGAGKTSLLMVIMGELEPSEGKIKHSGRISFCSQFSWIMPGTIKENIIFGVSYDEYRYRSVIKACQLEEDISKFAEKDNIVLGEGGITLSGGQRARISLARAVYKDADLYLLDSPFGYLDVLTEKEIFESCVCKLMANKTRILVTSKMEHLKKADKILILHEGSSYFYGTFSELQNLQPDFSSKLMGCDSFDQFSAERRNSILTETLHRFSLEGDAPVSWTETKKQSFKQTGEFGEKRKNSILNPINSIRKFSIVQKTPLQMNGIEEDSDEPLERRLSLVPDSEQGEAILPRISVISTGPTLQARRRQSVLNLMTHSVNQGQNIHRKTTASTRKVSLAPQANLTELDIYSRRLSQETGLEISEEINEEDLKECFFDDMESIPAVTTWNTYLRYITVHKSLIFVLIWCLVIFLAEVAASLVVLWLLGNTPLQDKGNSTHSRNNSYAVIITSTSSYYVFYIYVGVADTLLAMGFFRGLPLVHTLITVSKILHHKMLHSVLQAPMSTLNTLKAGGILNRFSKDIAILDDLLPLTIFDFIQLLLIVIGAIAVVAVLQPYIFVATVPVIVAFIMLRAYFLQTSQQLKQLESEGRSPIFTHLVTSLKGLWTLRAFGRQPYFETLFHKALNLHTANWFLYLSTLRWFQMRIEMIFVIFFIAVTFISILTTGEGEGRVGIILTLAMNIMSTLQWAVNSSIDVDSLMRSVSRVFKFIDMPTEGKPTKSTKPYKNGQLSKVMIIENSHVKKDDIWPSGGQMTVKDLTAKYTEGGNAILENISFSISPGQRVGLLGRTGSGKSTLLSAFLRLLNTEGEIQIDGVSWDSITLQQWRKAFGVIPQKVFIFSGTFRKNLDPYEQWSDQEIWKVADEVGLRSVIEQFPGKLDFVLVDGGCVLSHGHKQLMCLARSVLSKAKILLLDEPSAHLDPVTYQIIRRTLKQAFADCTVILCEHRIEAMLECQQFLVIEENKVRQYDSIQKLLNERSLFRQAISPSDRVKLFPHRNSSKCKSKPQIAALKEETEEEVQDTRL
In the case of `CC(C)C(=O)Nc1ccc(S(=O)(=O)N2CC3CC(C2)c2cccc(=O)n2C3)cc1` (stereo not given), the plasma membrane CFTR intensity is 92% (inactive) and the total CFTR intensity came to 96%.

For `CN1CCN(CCCN2c3ccccc3Sc3ccc(Cl)cc32)CC1`, the plasma membrane CFTR intensity was 57% (inactive) and the total CFTR intensity came out at 48%.

In the case of `C[C@@]1(CO)[C@H](O)CC[C@@]2(C)[C@H]1CC[C@H]1C[C@@H]3C[C@@]12CC[C@]3(O)CO`, the plasma membrane CFTR intensity is 75% (inactive) and the total CFTR intensity was found to be 83%.

As for `CC(C)[C@@]1(NC(=O)[C@@H]2C[C@@H]3c4cccc5[nH]cc(c45)C[C@H]3N(C)C2)O[C@@]2(O)[C@@H]3CCCN3C(=O)[C@H](Cc3ccccc3)N2C1=O`, the plasma membrane CFTR intensity is 50% (inactive) and the total CFTR intensity was 49%.

With `COP(=O)(OC)C(O)C(Cl)(Cl)Cl` (stereo not given), the plasma membrane CFTR intensity is 96% (inactive) and the total CFTR intensity turned out to be 100%.

`Clc1ccc(C2NCCc3nc[nH]c32)cc1` (stereo not given): the plasma membrane CFTR intensity was 79% [relative to vehicle wells set at 100] (inactive) and the total CFTR intensity was 78% [measured here: total cellular F508del-CFTR signal, relative to vehicle wells set at 100].

For `CC(C)C[C@H]1C(=O)N2CCCC2[C@]2(O)O[C@](NC(=O)[C@@H]3C=C4c5cccc6[nH]cc(c56)CC4N(C)C3)(C(C)C)C(=O)N12` (stereo not given in full), the plasma membrane CFTR intensity was 123% [relative to vehicle wells set at 100] (active) and the total CFTR intensity is 142% [measured here: total cellular F508del-CFTR signal, relative to vehicle wells set at 100].

Regarding `CC[C@@H](CO)NC(=O)[C@@H]1C=C2c3cccc4c3c(cn4C)C[C@H]2N(C)C1`, the plasma membrane CFTR intensity is 78% (inactive) and the total CFTR intensity was found to be 76%.

Regarding `CC(C)[C@H]1C(=O)N2CCC[C@H]2[C@]2(O)O[C@](NC(=O)[C@@H]3C=C4c5cccc6[nH]cc(c56)C[C@H]4N(C)C3)(C(C)C)C(=O)N12`, the plasma membrane CFTR intensity was 106% [relative to vehicle wells set at 100] (active) and the total CFTR intensity was 139% [measured here: total cellular F508del-CFTR signal, relative to vehicle wells set at 100].

With `CC12CC[C@H]3[C@@H](CCC4(O)C[C@H](O)CCC34/C=N/NC(=O)Cc3ccccc3)C1(O)CCC2C1=CC(=O)OC1` (stereo not given in full), the plasma membrane CFTR intensity was 87% [relative to vehicle wells set at 100] (inactive) and the total CFTR intensity was 88% [measured here: total cellular F508del-CFTR signal, relative to vehicle wells set at 100].
